From PMC9838217, “Structure of SALL4 zinc finger domain reveals link between AT-rich DNA binding and Okihiro syndrome”
Positions count from the first letter of the chain named.

Key:
Assay in all cases: HT-SELEX; high values mean tight binding
Conditions in all cases: protein: recombinant; vector His6-GST; dsDNA, one strand shown
SALL4 ZFC4 WT (HT-SELEX) = biological target: T1, SALL4 ZFC4 WT (HT-SELEX) (Mus musculus, UniProt Q8BX22 870-940)
T1 sequence: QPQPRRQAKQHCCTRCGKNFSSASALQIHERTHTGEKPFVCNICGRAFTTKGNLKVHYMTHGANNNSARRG
Summary of the method: (§1)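 Library DNA (1.5 µg in cycle one, 200 ng in later cycles) was incubated with 1 µg of purified recombinant mouse SALL4 zinc finger cluster 4, residues 870–940, in 100 µl buffer (10 mM Tris–HCl pH 7.5, 50 mM NaCl, poly(dI-dC), DTT) at room temperature for 10 min. Up to 6 rounds of Ni2+ bead capture, washing, PCR amplification and reselection were run in triplicate. Reads from MiSeq sequencing were scanned for 6-mers. For each canonical k-mer, binding signal is its read fraction as fold change versus the original random library.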

[1] = biological target: T2, SALL4 ZFC4 R900W (HT-SELEX) (Mus musculus, UniProt Q8BX22 870-940, R900W)
T2 sequence: T1 sequence with R31W
Summary of the method: as §1

[2] = biological target: T3, SALL4 ZFC4 G921D (HT-SELEX) (Mus musculus, UniProt Q8BX22 870-940, G921D)
T3 sequence: T1 sequence with G52D
Summary of the method: as §1

Sequence	binding signal (SALL4 ZFC4 WT (HT-SELEX)) [fold-change vs cycle 0]	binding signal [1] [fold-change vs cycle 0]	binding signal [2] [fold-change vs cycle 0]
GGTTTA	1.2 ± 0.0627	1.28 ± 0.0514	1.24 ± 0.0515
AACATA	2.08 ± 0.152	1.96 ± 0.129	1.76 ± 0.196
AAGTGA	1.34 ± 0.0271	1.52 ± 0.0501	1.42 ± 0.0562
GCACAC	0.35 ± 0.011	0.453 ± 0.0146	0.583 ± 0.0993
TTCAAA	1.81 ± 0.113	1.83 ± 0.0928	1.66 ± 0.161
ACTTAG	1.38 ± 0.0593	1.56 ± 0.0417	1.42 ± 0.0798
CGTACA	0.639 ± 0.0345	0.729 ± 0.0226	0.802 ± 0.0376
AGTTAC	1.44 ± 0.0411	1.56 ± 0.0396	1.49 ± 0.117
AAGGAG	1 ± 0.0181	1.14 ± 0.0427	1.13 ± 0.0474
CCTGAG	0.502 ± 0.0217	0.614 ± 0.0126	0.691 ± 0.0156
GTGAAC	0.832 ± 0.046	0.941 ± 0.022	1.01 ± 0.0456
CGAATC	0.662 ± 0.00887	0.742 ± 0.0291	0.827 ± 0.0621
ACTTAC	1.44 ± 0.0822	1.6 ± 0.106	1.47 ± 0.146
GTATAA	2.08 ± 0.124	1.96 ± 0.165	1.74 ± 0.197
ACAATG	1.23 ± 0.0338	1.34 ± 0.0389	1.32 ± 0.0407
ATAGTG	1.28 ± 0.0269	1.33 ± 0.0375	1.31 ± 0.0797
TATAGA	2.35 ± 0.163	2.02 ± 0.132	1.81 ± 0.192
ATTCAA	1.94 ± 0.125	1.97 ± 0.115	1.79 ± 0.158
TCCAGA	0.807 ± 0.0459	0.894 ± 0.029	0.927 ± 0.0563
TCGACA	0.525 ± 0.0359	0.609 ± 0.0106	0.731 ± 0.0296
CATCAC	0.892 ± 0.0417	0.975 ± 0.0159	1.032 ± 0.00917
CAACCC	0.417 ± 0.0301	0.488 ± 0.0225	0.582 ± 0.0463
AGAAGG	0.864 ± 0.0399	1.05 ± 0.055	0.997 ± 0.0501
GATCGA	0.664 ± 0.0531	0.763 ± 0.0206	0.91 ± 0.0578
CAACTG	0.724 ± 0.0172	0.829 ± 0.0401	0.9 ± 0.0128
ATAGAT	2.3 ± 0.159	2.05 ± 0.124	1.86 ± 0.167
ACCCAA	0.736 ± 0.034	0.839 ± 0.0217	0.873 ± 0.0335
ATCGTC	0.685 ± 0.0177	0.755 ± 0.0322	0.852 ± 0.0307
ATCGTA	1.24 ± 0.0384	1.28 ± 0.0284	1.29 ± 0.0379
GGACGA	0.34 ± 0.0131	0.412 ± 0.0156	0.498 ± 0.0522
